Values joined by “and” are separate entries in the source; they are usually repeats but may differ in a detail not shown here. Identical values can stand only once. Results filed as inconclusive are left out. A structure can be active in one record and inactive in another. Active and inactive are the calls of the source. The calls were made as follows: active = hit-call score of the fitted dose curve at least 0.9, where 1 is the maximum; inconclusive = response in the unintended direction; inactive = score below 0.9.
Test: CCTE_Shafer_MEA_dev_bursting_electrodes_number: CCTE's Neural Network Formation Assay for Number of Bursting Electrodes, Shafer Lab (AID 2284043)
Protocol: CCTE_Shafer_MEA_dev assay is conducted using Axion Biosystems 48 well microelectrode array (MEA) plates and Maestro recording system. Each well of the MEA plate contains a grid of 16 microelectrodes embedded in the culture surface. Electrically active cells, such as neurons, can be cultured over the electrodes, and electrical activity in these cells can be recorded extracellularly. The spontaneous firing of neurons is captured from each electrode on a microsecond timescale providing both temporally and spatially precise data. […] The CCTE_Shafer_MEA_dev assay uses primary cultures of rat cortical neurons. Recordings are made on days post-plating 5, 7, 9 and 12. As these cultures mature over time, neural networks develop functional activity and form cohesive networks in which electrical activity can be highly coordinated. CCTE_Shafer_MEA_dev_bursting_electrodes_number is 1 of 19 assay components of the CCTE_Shafer_MEA_dev assay. It measures the number of electrodes in a well with a burst rate of at least 1 burst (temporally-clustered group of action potential firing) every 2 minutes during a recording in a microelectrode array (MEA) using Axion Biosystems Maestro 768 channel amplifier with the AxIS adaptive spike detector. To collapse across multiple recordings made on days post-plating 5, 7, 9 and 12, the trapezoidal area-under-the-curve of the component is calculated.Data from the assay component CCTE_Shafer_MEA_dev_bursting_electrodes_number was analyzed into 1 assay endpoint. This assay endpoint, CCTE_Shafer_MEA_dev_bursting_electrodes_number, was analyzed in the negative analysis fitting direction relative to DMSO as the negative control and baseline of activity. Using a type of functional reporter, gain or loss-of-signal activity can be used to understand electrical activity.
On the day prior to culture, each well was coated thoroughly with 150 uL of 0.05% polyethyleneimine (PEI, Sigma Cat P3143) in 50 mM HEPES (Sigma Cat H7523) at a pH of 8. The plate was incubated at 37C for one hour. PEI was rinsed out with 500 uL of sterile water three times. Plates were stored at 4C until the day of culture. This culture was plated at a seeding density of 1.5 x 10^5 cells/well on a 48-well MEA plate, prepared as described above. Cells were administered via a 25 uL media/laminin ([…]; Sigma Cat L2020-1MG) drop directly onto the microelectrode array, as adding the cells with the laminin results in better attachment than pre-coating with laminin. After 2 hours, an additional 475 uL of cortical media was added and the cells returned to the incubator. Exposure starts at day 0 of plating and is continued over twelve days of network development until the experiment is terminated. Cells are fed with fresh medium on DIV 5 and 9, following the recordings on those days. The entire volume of media in the well is exchanged and any vehicle or compound treatment is renewed. Complete details are found in OP-NHEERL/ISTD/SBB/TJS/2015-03-r0 (available on request, email shafer.tim@epa.gov). Measurement of the electrical activity is non-invasive, and recordings can be made from the same plate over multiple different days of the culture. In cortical neurons, this allows for the measurement of extracellular action potentials over the period during which networks form in the MEA plate.

Compound | AC50 | outcome
CCCCOC(=O)c1ccccc1C(=O)OCCCC | 78.4 µM (active) | 
CCOc1cc(Oc2ccc(C(F)(F)F)cc2Cl)ccc1[N+](=O)[O-] | 5.27 µM (active) | 
C=CC1(C)OC(=O)N(c2cc(Cl)cc(Cl)c2)C1=O (stereo unspecified) | 21.6 µM (active) | 
CCCCC(CC)COC(=O)c1ccccc1C(=O)OCC(CC)CCCC (stereo unspecified) | 7.91 µM (active) and 6.07 µM (active) | inactive
COP(N)(=O)SC (stereo unspecified) | 0.0901 µM (active) | 
CCCCNC(=O)n1c(NC(=O)OC)nc2ccccc21 | 15 µM (active) | 
CN(C)C(=S)SSC(=S)N(C)C | 0.00933 µM (active) | 
COc1ccc(C(c2ccc(OC)cc2)C(Cl)(Cl)Cl)cc1 | 6.57 µM (active) | 
COC(=O)N(OC)c1ccccc1COc1ccn(-c2ccc(Cl)cc2)n1 | 123 nM (active) and 13 nM (active) | 
CCNc1nc(Cl)nc(NC(C)C)n1 |  | inactive
Cc1c(F)c(F)c(COC(=O)C2C(/C=C(\Cl)C(F)(F)F)C2(C)C)c(F)c1F (stereo unspecified) | 2.72 µM (active) | 
C=CCC1=C(C)C(OC(=O)C2C(C=C(C)C)C2(C)C)CC1=O (stereo unspecified) | 5.72 µM (active) and 14.8 µM (active) | 
Cc1ccc(-c2c(Cl)nc(C#N)n2S(=O)(=O)N(C)C)cc1 | 22.3 µM (active) | 
N#Cc1nn(-c2c(Cl)cc(C(F)(F)F)cc2Cl)c(N)c1S(=O)C(F)(F)F (stereo unspecified) |  | inactive
COP(=S)(OC)Oc1nc(Cl)c(Cl)cc1Cl |  | inactive
C=CCC1=C(C)[C@@H](OC(=O)[C@@H]2[C@@H](C=C(C)C)C2(C)C)CC1=O | 10 µM (active) | 
CCCCNC(=O)OCC#CI | 3.82 µM (active) and 1.48 µM (active) | 
CC(C)(C)c1ccc(CSc2cnn(C(C)(C)C)c(=O)c2Cl)cc1 | 0.00281 µM (active) | 
CO/C=C(/C(=O)OC)c1ccccc1Oc1cc(Oc2ccccc2C#N)ncn1 | 1.42 µM (active) and 912 nM (active) | 
CCOC(=O)CC(SP(=S)(OC)OC)C(=O)OCC (stereo unspecified) | 14.9 µM (active) and 4.64 µM (active) | 

Source: PubChem BioAssay (EPA / NIEHS)
